The list is not random: actives were taken first. Their share in the collection is about 7.5%.
B2AR arrestin: agonists driving beta-arrestin recruitment to human beta2-adrenergic receptor; beta-arrestin recruitment to beta2AR, cell-based reporter; P07550; 0.02% of 330,000 active; Potency, µM (titrated, usually from 46.1 µM), for the others: at the highest dose activation, hits mostly activators;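 also: potency is read from the fitted curve at half-maximal effect; 0% = DMSO controls and full agonism = EC100 isoproterenol or metaproterenol; nearly all actives have a fitted effect of over 65% in size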
VP16 counter: inhibits Gal4-VP16 luciferase reporter, ROR gamma counter-screen; AID 2546; Potency, µM (highest dose often 53.6 µM), for the others: top-dose activity, negative = inhibition, actives largely listed as inhibitors; 3.5% of 310,000 active; Drosophila S2 Gal4-VP16 UAS-luciferase, luminescence, 20 h;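 also: Gal4-VP16 expression switched on by copper sulfate through the metallothionein promoter; potency is read from the fitted curve at half-maximal effect; nearly all actives have a fitted effect of over 50% in size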
RORgamma inh: ROR gamma (mouse) transcription inhibition. P51450. 5.4% of 310,000 active. Drosophila S2 Gal4-RORgamma UAS-luciferase reporter, 20 h. Potency, µM (doses to about 53.6 µM), for inactives: top-dose activity change, negative = inhibition, usual class: inhibitors; also: potency is read from the fitted curve at half-maximal effect; nearly all actives have a fitted effect of over 60% in size
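ROR gamma transcriptional activity was tracked as Gal4-UAS luciferase output in stably transfected Drosophila Schneider cells, with compound added 1 hr before 700 uM copper sulfate induction and a 20 hr ambient-temperature incubation.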
ELG1 repair inh: inhibitors of ELG1-dependent DNA repair in HEK293T cells; HEK293T ELG1-luciferase reporter, luminescence, 16 h; DNA damage induced by 5-fluorouridine; Potency, µM (doses to about 46.1 µM), inactives show top-dose activity change, negative = inhibition, hits mostly inhibitors; 2.3% of 330,000 active; AID 504467; also: potency is read from the fitted curve at half-maximal effect; nearly all actives have a fitted effect of over 55% in size
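Overnight (16 hr) co-exposure of 2,000 cells/well to 5-fluorouridine and compound at 37 °C preceded detection. Luciferase was quantified via ONE-Glo luminescence; loss of signal denotes inhibition.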
TSHR antagonist: human thyrotropin receptor antagonism; TSHR-expressing cells, TSH-stimulated cAMP HTRF, 2 h; active compounds read low; activity change, negative = inhibition, % at 11.5 µM; AID 504810; 0.2% of 330,000 active; P16473;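 active = activity change below a set negative limit, meaning inhibition stronger than a set level, cut at about -70% in these data; inconclusive = activity change between two set negative limits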
Target sequence (P16473 whole entry, looked up): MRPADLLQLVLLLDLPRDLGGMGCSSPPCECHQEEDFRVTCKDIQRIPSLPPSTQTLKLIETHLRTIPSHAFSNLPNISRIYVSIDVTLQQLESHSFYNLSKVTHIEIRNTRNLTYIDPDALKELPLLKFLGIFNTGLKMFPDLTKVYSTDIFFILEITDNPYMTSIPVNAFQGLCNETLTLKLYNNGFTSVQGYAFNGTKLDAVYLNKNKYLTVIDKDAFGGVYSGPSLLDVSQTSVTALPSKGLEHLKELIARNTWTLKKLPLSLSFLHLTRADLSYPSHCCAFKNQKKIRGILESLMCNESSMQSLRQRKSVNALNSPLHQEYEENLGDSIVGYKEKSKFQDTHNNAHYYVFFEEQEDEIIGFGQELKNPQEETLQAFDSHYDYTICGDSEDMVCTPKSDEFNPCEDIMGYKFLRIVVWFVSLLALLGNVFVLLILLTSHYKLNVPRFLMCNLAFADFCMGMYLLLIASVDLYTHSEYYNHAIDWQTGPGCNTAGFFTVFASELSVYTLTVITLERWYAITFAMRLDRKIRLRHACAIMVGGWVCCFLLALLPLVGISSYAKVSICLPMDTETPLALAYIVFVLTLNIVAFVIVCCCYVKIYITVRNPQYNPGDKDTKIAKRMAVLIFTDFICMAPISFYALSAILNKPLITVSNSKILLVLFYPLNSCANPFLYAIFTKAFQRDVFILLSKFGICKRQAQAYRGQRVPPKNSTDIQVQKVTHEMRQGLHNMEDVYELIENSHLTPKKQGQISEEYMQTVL
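TSHR-expressing cells were treated with compounds, then stimulated with TSH at EC80 (4nM final) for 2 hours at 37 deg C. Cellular cAMP was measured by HTRF competition between lysate cAMP and cAMP-d2 for a cryptate-labelled anti-cAMP antibody.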
Active calls of the source: *; ? = inconclusive; nt = no result given; [ ] = dose if it differs, or a comment. Unless noted, calls follow the shape of the dose curve; as a rule, active = well fitted curve in the direction sought with a large enough effect; inconclusive = small, poorly fitted or top-dose-only effect, or another doubt; inactive = no such curve, though single readings can be large; an effect the other way counts as inactive or inconclusive. Unless noted, % is scaled to controls: 0 for no effect and ±100 for the full control effect.

SMILES	B2AR arrestin	VP16 counter	RORgamma inh	ELG1 repair inh	TSHR antagonist
CCc1cc2c(nc1CC)CCN(CC/C(C)=N/O[C@@H]1O[C@H](COC(C)=O)[C@H](OC(C)=O)[C@H](OC(C)=O)[C@H]1OC(C)=O)C2	nt	-11%[10 µM]	20%[10 µM]	nt	nt
C(=N\Nc1nc(-c2ccccn2)nc2ccccc12)/c1ccccc1	4%	0.5µM*	0.089µM*	?	-19
COc1ccc(-c2oc(=O)c3cc(OC)c(OC)cc3c2C#CCCCO)cc1	0%	nt	nt	?	-2
COc1ccc(NC(=S)NC2CCCC2)c(OC)c1	-1%	?	6.3µM*	?	-8
COc1cc(NC(=O)C2CC(c3ccc(Cl)cc3)=NO2)cc(OC)c1OC (stereo not given)	-1%	-2%	19%	?	30
CN(C)S(=O)(=O)c1ccc(C(=O)Nc2nnc(-c3ccc4c(c3)CCCC4)o2)cc1	0%	0.089µM*	0.13µM*	?	10
CN(C)c1ccc(N/C=C/C(=O)c2ccc(F)cc2)cc1	1%	?	10µM*	?	-22
Cc1cc(NC(=S)N(CCN2CCOCC2)Cc2ccccc2F)ccc1Cl	0%	?	10µM*	?	-7
Cc1ccc(/C=C/C(=O)c2c(C)cc(C)[nH]c2=O)cc1	0%	?	?	21µM*	-1
CCOc1ccccc1OCC(=O)Nc1nc2ccccc2[nH]1	0%	?	5.6µM*	-5%	3
C=CCn1c(SCC(=O)NC2CCS(=O)(=O)C2)nnc1-c1cc2c(s1)CCC(CC)C2 (stereo not given)	-1%	16%	?	?	0
CCOC(=O)c1ccc(COC(=O)c2ccc3c(c2)-c2ccccc2C3=O)cc1	0%	-3%	0%	-1%	-5
CCCCCN1C=CC(=C2C(=O)c3ccccc3C2=O)C=C1	0%	1.3µM*	1.1µM*	?	2
O=C(O)/C=C1\CCCc2ccccc2[C@H]1O	nt	-10%	2%	nt	nt
CO/N=C1/[C@H]2O[C@@H]2[C@@H](O)[C@H]2[C@H]1CCn1c(=O)n(-c3ccccc3)c(=O)n12	nt	8%[10 µM]	24%[10 µM]	nt	nt
O=C(Nc1nnc(C2CC2)s1)c1cccnc1Oc1ccc(Cl)cc1	-1%	1%	-9%	-16%	3
Cc1cccc(C)c1NC(=O)CCCSc1nc2ccccc2s1	-2%	12%	-9%	5%	-16
CCOC(=O)NC(=O)COC(=O)CCCSc1nc2ccccc2s1	0%	8.9µM*	7.1µM*	1%	2
COc1ccccc1NC(=O)c1ccc(C(=O)Nc2ccccc2OC)nc1	-1%	-2%	-10%	8%	-39
COc1ccc(CN(CCC(c2ccccc2)C2CCOC(C)(C)C2)C(C)=O)cc1 (stereo not given)	-1%	-8%	5%	16µM*	-6
CCN(CC)S(=O)(=O)c1cc(NC(=O)C(C)N2CCN(c3ccccn3)CC2)ccc1C (stereo not given)	1%	2%	21%	21µM*	3
Cc1ccc(C(=O)NC(=S)Nc2ccc(N3CCOCC3)cc2)c(C)c1	0%	25µM*	2.5µM*	-21%	-6
NC(=O)c1ccc(NC(=O)c2ccc(CN3CCOCC3)cc2)cc1	4%	-1%	3%	?	27
C#CCCCO/N=C1/C[C@@H](O)[C@@H](O)[C@@H]2[C@@H]3C(=O)N(CC)C(=O)[C@H]3CC[C@H]12	nt	-7%[10 µM]	5%[10 µM]	nt	nt
O=C(O)c1ccc2c(c1)C(=O)N([C@H](Cc1ccc(O)c(O)c1)C(=O)O)C2=O	0%	-1%	-8%	nt	35
SMILES	B2AR arrestin	VP16 counter	RORgamma inh	ELG1 repair inh	TSHR antagonist
CO[C@@H]1COC(=O)C/C=C\[C@H](C)[C@H](OC)COC(=O)[C@H]2CCCN2C(=O)C/C=C\[C@H]1C	nt	-9%[10 µM]	-16%[10 µM]	nt	nt
Cc1cccc(NC(=S)N(CCCN2CCOCC2)C(C)c2cc3ccccc3o2)c1C (stereo not given)	0%	?	10µM*	6%	4
CN(c1ccc(C(=O)N2CCN(Cc3ccc4c(c3)OCO4)CC2)cc1)S(=O)(=O)c1ccccc1	0%	-9%	17%	23µM*	-19
COc1cc(C(=O)N/N=c2/sc3ccccc3n2C)cc(OC)c1OC	-1%	-15%	-29%	12%	23
COc1ccc(-c2nc3cnc(Nc4cccc(OC)c4)nc3n(C3CC3)c2=O)cc1	nt	4%	6%	nt	nt
Cc1ccc2ccc(C(Nc3cccc(C(F)(F)F)c3)c3cccnc3)c(O)c2n1 (stereo not given)	-1%	?	7.1µM*	-13%	-1
NC[C@@H]1O[C@H](C23CC4CC(CC(C4)C2)C3)Cc2c1ccc(O)c2O	nt	?	?	-15%	-22
O=[N+]([O-])c1ccc(OCc2n[nH]c(=S)n2-c2ccccc2)cc1	0%	?	0.32µM*	-3%	-8
O=C1C[C@@H](O)[C@@H](O)[C@H]2[C@@H]3C(=O)N(C4CCCCC4)C(=O)[C@@H]3CC[C@H]12	nt	-2%[10 µM]	0%[10 µM]	nt	nt
Cc1ccc(NC(=O)c2cc3c(s2)CCC3)cc1S(=O)(=O)N1CCOCC1	0%	-10%	?	23µM*	-15
CC(C)(C)C1CCC(=NNc2nc3ccccc3[nH]2)CC1 (stereo not given)	0%	7%	18µM*	-1%	0
Cc1ccc(OCC(=O)N/N=C\c2cccs2)c([N+](=O)[O-])c1	-1%	?	?	?	1
O=C(Nc1nnc(-c2ccc(F)cc2)o1)c1ccco1	1%	5µM*	?	16%	1
Cc1ccc2oc3c(c(=O)c2c1)C(c1ccc(F)cc1)N(CCCN1CCOCC1)C3=O (stereo not given)	0%	2%	5%	0%	-1
Cc1ccc(-c2nnc(NC3CCCCC3)c3ccccc23)cc1S(=O)(=O)N1CCN(C)CC1	0%	5%	0%	23µM*	0
NCCCCCc1cnc[nH]1	nt	-4%	4%	nt	nt
O=C(NCC(c1cccnc1)N1CCN(c2ccccc2F)CC1)OCc1ccccc1 (stereo not given)	0%	7%	13%	23µM*	-14
CCN(CC)S(=O)(=O)c1cc(NC(=O)NCCCl)ccc1C	-1%	3%	8%	0%	-71*
CC(C)CC1OC(=O)C2=CCCCC21 (stereo not given)	nt	3%	5%	nt	nt
CCC(C)NC(=O)c1cn(CC)c2cc(N3CCN(C(=O)c4ccco4)CC3)c(F)cc2c1=O (stereo not given)	0%	-1%	37%	21µM*	3
O=C(Nc1ccccc1N1CCOCC1)c1cccc([N+](=O)[O-])c1	0%	-7%	-29%	-3%	3
CCOc1ncccc1C(=O)Nc1ccc(OC)c(S(=O)(=O)N2CCOCC2)c1	0%	nt	nt	3%	-1
CCC(C)c1ccc(OCc2ccc(C(=O)O)o2)cc1 (stereo not given)	-1%	?	14µM*	?	-2

High-throughput results: PubChem BioAssay, National Center for Advancing Translational Sciences (NCATS)
